This is a sample that favours compounds with a hit; in the whole collection about 9.4% have one here.
NPC1 promoter act = NPC1 promoter activation | Huh7 NPC1 promoter luciferase reporter, 24 h | AID 485313 | hit rate 2.4% among 320,000 | Potency, µM (top dose mostly 9.22 µM), for inactives: top-dose activation, most hits filed as activators; note: % of control where 0% means no effect; nearly all actives have a fitted effect of over 60% in size
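Quantitative HTS used a cell-based reporter: Huh7 cells stably bearing the NPC1 promoter upstream of luciferase were treated with compounds for 24 h, and promoter activation was read as luminescence.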
ELG1 genotox = inducers of genotoxicity in HEK293T ELG1-luciferase cells; Potency, µM (series often up to 46 µM), for the others: top-dose activity change, positive = activation, actives largely listed as activators; AID 504466; hit rate 1.3% among 330,000; HEK293T ELG1-luciferase reporter, luminescence, 16 h; note: % of control where 0% means no effect; nearly all actives have a fitted effect of over 60% in size
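Screening used a luciferase reporter fused to human ELG1 in HEK293T cells. Luminescence was read on a CCD plate imager after 16 hr exposure and 30 min ONE-Glo incubation.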
SMN2 splice enh = enhancers of SMN2 splice variant expression | HEK293 SMN2-luciferase splicing reporter, luminescence, 30-36 h | Potency, µM (series often up to 46.1 µM), inactives show top-dose activity change, positive = activation, actives largely listed as activators | hit rate 2.8% among 210,000 | AID 1458; note: % of control where 0% means no effect; nearly all actives have a fitted effect of over 55% in size
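qHTS luciferase splicing reporter: luminescence rises when SMN2 exon 7 is included in transfected HEK293 cells. Compound exposure lasted 30-36 h at 37C, with 4.5 mM final sodium butyrate as control, followed by a ONE-Glo read.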
ELG1 repair inh = inhibitors of ELG1-dependent DNA repair in HEK293T cells; Potency, µM (highest dose often 46.1 µM), for the others: at the top dose activity change, negative = inhibition, usual class: inhibitors; hit rate 2.3% among 330,000; AID 504467; HEK293T ELG1-luciferase reporter, luminescence, 16 h; DNA damage induced by 5-fluorouridine; note: % is set by controls: 0 for no effect and ±100 for the full control effect; nearly all actives have a fitted effect of over 55% in size
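5-Fluorouridine DNA damage + compound/DMSO, 2,000 cells/well, 16 h, 37 °C/5% CO2. ONE-Glo, 30 min RT, luminescence. Readout = decrease in reporter signal.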
FLuc modulator = firefly luciferase modulation, counter-screen for miR-21 project; purified FLuc, Km substrates, luminescence inhibition; Potency, µM (highest dose often 57.5 µM), for inactives: at the top dose activity change, negative = inhibition, usual class: inhibitors; hit rate 6.9% among 360,000;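 note: plate controls were vehicle for no effect and reference inhibitor for full effect; nearly all actives have a fitted effect of over 55% in size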
Target sequence (P08659 whole entry, looked up): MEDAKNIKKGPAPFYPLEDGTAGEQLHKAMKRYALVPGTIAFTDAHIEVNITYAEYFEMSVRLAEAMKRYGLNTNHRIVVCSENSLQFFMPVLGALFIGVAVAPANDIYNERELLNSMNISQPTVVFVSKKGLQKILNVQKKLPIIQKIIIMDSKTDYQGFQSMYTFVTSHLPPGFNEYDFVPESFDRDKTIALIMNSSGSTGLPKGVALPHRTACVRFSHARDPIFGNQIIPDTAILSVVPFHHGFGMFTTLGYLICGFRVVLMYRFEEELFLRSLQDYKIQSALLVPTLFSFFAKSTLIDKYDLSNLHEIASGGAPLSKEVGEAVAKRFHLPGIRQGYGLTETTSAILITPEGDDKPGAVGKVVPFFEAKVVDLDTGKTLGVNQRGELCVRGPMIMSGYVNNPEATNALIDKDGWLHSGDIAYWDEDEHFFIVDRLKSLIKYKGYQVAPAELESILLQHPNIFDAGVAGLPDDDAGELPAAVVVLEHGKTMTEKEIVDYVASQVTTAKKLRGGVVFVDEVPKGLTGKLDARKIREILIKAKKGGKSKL
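Biochemical qHTS of compounds, final roughly 60 µM downward over six points, against 10 nM purified firefly luciferase using Km concentrations of substrates (10 uM D-luciferin, 10 uM ATP) in Tris acetate pH 7.5 buffer; luminescence output.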
Rab9 prom act = activators of Rab9 promoter; Potency, µM (top dose mostly 9.22 µM), inactives show at the top dose activation, negative = inhibition, actives largely listed as activators; Huh7 Rab9 promoter-luciferase reporter, luminescence, 24 h; hit rate 2.8% among 320,000; AID 485297; note: % of control where 0% means no effect; nearly all actives have a fitted effect of over 60% in size
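Promoter activation is measured as luciferase luminescence in Huh7 cells stably transfected with a Rab9 promoter–luciferase construct, following 24 h compound exposure at 37 °C and 10 min reagent incubation at ambient temperature.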
* marks the source's active call; other numbers are inactive results; ? = inconclusive; nt = no result given; ! = not confirmed by another sample; [ ] = dose if it differs, or a comment. Calls come from the whole dose curve; as a rule, active = well fitted curve in the direction sought with a large enough effect; inconclusive = small, poorly fitted or top-dose-only effect, or another doubt; inactive = no such curve, though single readings can be large; an effect the other way counts as inactive or inconclusive. Potency is the fitted concentration of half-maximal effect.

SMILES | NPC1 promoter act | ELG1 genotox | SMN2 splice enh | ELG1 repair inh | FLuc modulator | Rab9 prom act
COc1c(C(=O)NNC(=O)c2ccccc2Cl)csc1Br | 3.5µM* | ? | nt | ? | 21µM* | ?
CCCCOc1ncnc2c1[nH]c1ccc(C)cc12 | ? | ? | nt | ? | 1.1µM* | ?
Cc1ccc(-c2cc(C(=O)NCc3cccnc3)no2)cc1 | ? | 13µM* | 22% | ? | 11µM* | ?
CC(=O)/C(=C\c1ccccc1F)C(=O)c1ccccc1 | nt | nt | -8%[9.22 µM] | nt | nt | nt
Cc1noc(NS(=O)(=O)c2ccc(N/C=C\C(=O)c3ccncc3)cc2)c1C | -3% | -4% | -4% | 9% | -1% | 9%
COc1ccc(OC)c(CNC(=O)c2ccc(C)c(NC(=O)c3nsc4ccccc34)c2)c1 | nt | nt | nt | nt | -5% | nt
Cc1cc(O)c(C(=O)/C=C/c2ccc(Cl)cc2)c(=O)o1 | 20% | 2% | nt | ? | 2.1µM* | -3%[1.84 µM]
N/C(=N\OC(=O)/C=C/c1ccccc1)c1cccnc1 | 0% | ? | 2% | ? | 12µM* | 11%
Cc1ccc(NC(=O)Cn2c(-c3nonc3N)nc3ccccc32)cc1C | nt | nt | 10µM* | nt | -18% | nt
Cc1cccc(/C=N/NC(=O)c2ccc(Br)cc2)c1 | 14% | ? | ? | ? | 3.4µM* | ?
COc1ccc(NC(=O)c2noc3c2CCCCC3)cc1 | 1.4µM* | ? | 7.9µM* | ? | 12µM* | ?
NC[C@@H]1O[C@@H](O[C@H]2[C@H](O)[C@H](O[C@@H]3O[C@H](CO)[C@@H](O)[C@H](N)[C@@H]3O)[C@@H](N)C[C@H]2N)[C@H](N)C[C@@H]1O | nt | nt | -29%[20.6 µM] | nt | nt | nt
CCN(CC)CC[n+]1ccc2c(C)c3[nH]c4ccccc4c3c(C)c2c1 | nt | nt | -68%[9.22 µM] | nt | nt | nt
COc1ccc(S(=O)(=O)N(CC(=O)Nc2cccc(C)c2)c2ccc(C)cc2)cc1OC | nt | nt | nt | nt | -3% | nt
CCOc1ccc(S(=O)(=O)N2CCN(c3cccc(C(F)(F)F)c3)CC2)cc1OCC | nt | nt | -9% | nt | -4% | nt
c1cncc(CNc2ncnc3sccc23)c1 | -3% | -19% | -69% | 21µM* | 0% | -1%
COc1ccc(C2=NN(C(C#N)c3ccc(OC)cc3)C(c3ccccc3)C2)cc1 (configuration not stated) | ? | ? | ? | ? | 24µM* | ?
CCc1ccc(O)c(C(=O)c2cnc3cc(-c4ccc(C)cc4)nn3c2)c1 | nt | nt | 7% | nt | -12% | nt
N/C(=N\OC(=O)C(c1ccccc1)c1ccccc1)c1ccccn1 | -2% | 6% | -4% | ? | 5% | -2%
CCN(CC)S(=O)(=O)c1cccc(C(=O)N/N=C/c2cccc(O)c2O)c1 | -7% | ? | -67% | 4% | 8.5µM* | -2%
N/C(=N\OC(=O)c1ccc(Cl)cc1)c1ccn[nH]1 | 1.3µM* | 2.6µM* | nt | ? | 3µM* | 1.6µM*
CCCN(CCC)C(=O)c1nn(C)c2c1CSc1ccc(C)cc1-2 | nt | nt | nt | nt | 0% | nt
CCN1C(=O)/C(=C/C=C2/Sc3ccccc3N2CCO)SC1=S | 0% | 11% | -48% | 0% | -15% | 1%
CCn1c(SCC(=O)Nc2ccccc2OC)nc2ccccc2c1=O | 1% | -24% | -16% | ? | 0% | -5%
Cc1cc(SCC(=O)Nc2nsc(-c3ccc(C(C)(C)C)cc3)n2)nc2ccccc12 | nt | nt | 14µM* | nt | nt | nt
SMILES | NPC1 promoter act | ELG1 genotox | SMN2 splice enh | ELG1 repair inh | FLuc modulator | Rab9 prom act
CCn1c(SCC(=O)N2CCN(c3ccccc3)CC2)nc2c(c1=O)SC(C)C2 (configuration not stated) | -1% | -5% | -33% | 23µM* | 0% | 5%
CCCc1nc2ccc(NC(C)=O)cc2c(=O)n1Cc1cccc(Cl)c1 | 14% | 13% | nt | ? | -2% | 14%
CCOC(=O)N1CC=C2C(C#N)=C(N)C(C#N)(C#N)[C@H](c3ccc(OC(C)C)c(OCC)c3)[C@H]2C1 | -3% | 0% | ? | 13µM* | -1% | -1%
COc1c(O)cc2oc3cc(O)c(CC=C(C)C)c(O)c3c(=O)c2c1CC=C(C)C | nt | nt | -8% | nt | nt | nt
Cc1cccc(NC(=O)CCNS(=O)(=O)c2ccc3c(c2)CCCC(=O)N3)c1C | nt | nt | nt | nt | -3% | nt
COc1ccc(-c2csc(Nc3ccc(S(N)(=O)=O)cc3)n2)cc1OC | -12% | -14% | nt | ? | -17% | -2%
O=C(Nc1nc2cc(Cl)ccc2s1)C1CCCN(S(=O)(=O)c2cccc3cccnc23)C1 (configuration not stated) | -5% | -16% | -12% | 16µM* | -2% | -7%
c1ccc(-c2ccccc2-c2nc(-c3ccncc3)no2)cc1 | -3% | -2% | 3.2µM* | 5% | -2% | 0%
Cc1cc(C(=O)CSc2nnc(Nc3ccccc3F)s2)c(C)n1CC1CCCO1 (configuration not stated) | -3% | -6% | -9% | ? | 15µM* | -2%
COc1ccc(C(=O)Nc2ccc(NC(=O)c3cccs3)cn2)cc1 | 10% | ? | nt | ? | -16% | 4%
COc1cc2c(=O)c(S(=O)(=O)c3ccccc3)cn(CC(=O)Nc3ccccc3C)c2cc1OC | nt | nt | -13% | nt | 2% | nt
O=C(C1CCCCC1)N(Cc1cccnc1)c1nc2ccc(Cl)cc2s1 | nt | nt | nt | nt | -17% | nt
CCCC(=O)Nc1nnc(S(=O)(=O)N2CCCCCC2)s1 | -2% | -3% | nt | -9% | 11µM*! | -1%
CCc1cc(C(=O)Nc2c(C)nn(Cc3ccc(C)cc3)c2C)no1 | nt | nt | -21% | nt | 0% | nt
COc1cc(/C=C/[N+](=O)[O-])ccc1OC(=O)c1cc2ccccc2oc1=O | -18% | ? | nt | ? | 6µM* | 10%
COc1ccc(OCCOc2ccccc2[N+](=O)[O-])cc1 | ? | ? | ? | ? | 17µM* | ?
Cc1cccc(C(=O)NNC(=O)Nc2ccccc2)c1 | -23% | 1% | 11% | -13% | 7% | 1%
COc1ccc(C=C2C(=O)c3ccccc3C2=O)cc1O | 0% | -2% | 20% | 15% | 3.4µM* | -2%
COc1ccc(-n2c(C)cc(C(=O)COC(=O)Cn3cnc4ccccc43)c2C)cc1 | -1% | ? | -52% | -18% | -12% | 1%
Cc1ccccc1NC(=O)CSc1nc2ccccc2c(=O)n1C | 0% | 5% | nt | 15µM* | 2% | -9%
Cc1cccc(/C=C(\C#N)c2nc3ccccc3c(=O)[nH]2)c1 | nt | nt | -1% | nt | 1% | nt
